PubChem BioAssay (NCATS)
Records with an inconclusive call do not appear. Where a call stands in place of a potency, no number is given. Active and inactive are the calls of the source. Unless noted, the call rests on the fitted dose curve; in most records, active means well fitted curve in the direction sought with a large enough effect; inconclusive means small, poorly fitted or top-dose-only effect, or another doubt; inactive means no such curve, though single readings can be large; an effect the other way counts as inactive or inconclusive.

Experiments:
[1] = Cell Viability - LYMP2-001 (AID 921);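 further: series mostly up to about 92 µM; cells exposed to compound for 24 h at 37 °C; nearly all actives have a fitted effect of over 70% in size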
In short: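 Steps: seed 2500 lymphoblastoid cells/well; 5 hr, 37 C; add compound; 24 hr, 37 C; CellTiter-Glo reagent, 30 min room temperature; read luminescence. Concentration-response modeled by Hill equation for AC50.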

[2] = Confirmation and Secondary Assay for Modulators of Hemoglobin Beta Chain Splicing at IVS2 705 locus (AID 930);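 further: GFP fluorescence per well restored by corrected splicing of the IVS2-705 intron in EGFP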; further: potency means the concentration at half of the fitted maximal effect
In short: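 First, HeLa EGFP-705 cells are seeded at 500/well in Optimem with 2% FCS and left overnight. Next, compound or DMSO is added for 2 days. Finally wells are laser-scanned and total peak GFP intensity scored.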

[3] = MultiTox-Fluor Cytotoxicity Assay - LYMP1-001 - Dead Cells (AID 946); further: potency means the concentration at half of the fitted maximal effect
In short: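 Cytotoxicity as increased dead-cell protease fluorescence (bis-AAF-R110, 485/520 nm), read 60 min after MultiTox-Fluor reagent. Human lymphoblastoid line exposed 16 h; Hill-fitted AC50, with DMSO as 0% and 15 uM tetraoctylammonium bromide as 100%.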

[4] = MultiTox-Fluor Cytotoxicity Assay - LYMP1-001 - Live Cells (AID 947)
[5] = Cell Viability - LYMP1-002 - Assay at 16 hr (AID 948)
In short: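 Seed 2500 LYMP1-002 cells per well in complete medium and hold 5 hr at 37 C. Add compound across a concentration series and incubate 16 hr at 37 C. Add CellTiter-Glo, wait 30 min at room temperature, read luminescence.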

[6] = MultiTox-Fluor Cytotoxicity Assay - LYMP1-002 - Live Cells (AID 955);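 further: cells exposed to compound for 16 hours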
In short: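 Read-out is live-cell protease activity (cell-permeant GF-AFC substrate, fluorescence Ex/Em=405/510), where a decrease indicates acute toxicity. Human lymphoblastoid cells were treated 16 hours at 37 C in a concentration series, and AC50 values came from standard Hill modelling.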

[7] = target: Muscarinic acetylcholine receptor M1 (Rattus norvegicus) (UniProt P08482); experiment: qHTS Assay for Antagonists of Acetylcholine Muscarinic M1 Receptor: Kinetic Measurement of Intracellular Calcium Response (AID 943);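 further: Fluo-4 calcium signal as peak divided by basal fluorescence over 4 min; series mostly up to about 35 µM; nearly all actives have a fitted effect of over 75% in size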
In short: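 Rat M1-CHO cells, 2000/well, overnight → Fluo-4 no-wash dye with probenecid, 1 h 37C → compound 10 min, room temp → basal read 6 s → carbachol EC80 (100 nM) → 4 min kinetic read; peak/basal.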

[8] = target: Muscarinic acetylcholine receptor M1 (Rattus norvegicus) (UniProt P08482); experiment: qHTS Assay for Antagonists of Acetylcholine Muscarinic M1 Receptor: Measurement of IP-One Response (AID 944); further: nearly all actives have a fitted effect of over 75% in size
In short: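 M1-CHO (rat), 2000 cells/well, overnight recovery; cpd 10 min; carbachol EC80 (200 nM), 30 min, HEPES buffer + 50 mM LiCl pH 7.4; IP-One HTRF, Ex 337, Em 620/665 nm.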

[9] = target: Pyruvate kinase (Leishmania mexicana) (UniProt Q27686); experiment: qHTS Validation Assay for Inhibitors of Leishmania Mexicana Pyruvate Kinase (AID 945)
In short: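 qHTS eight-point titrations against 0.2 nM LmPYK (E451W) in imidazole buffer pH 7.2 with 0.5 mM PEP, 0.1 mM ADP; 1 h, room temperature. Readout: PKLight luminescence, normalized to neutral DMSO wells.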

[10] = target: Pyruvate kinase PKM (Homo sapiens) (UniProt P14618); experiment: qHTS Assay for Activators of Human Muscle Pyruvate Kinase (AID 954; active means well fitted curve in the direction sought with a large enough effect, not every such curve was filed as active)
In short: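 Human PKM2 activity is measured as ATP generation, detected by luciferase-coupled luminescence. The enzyme (0.1 nM) acts on 0.5 mM PEP and 0.1 mM ADP for 1 h at ambient temperature; data are normalized to uninhibited and full-inhibition wells.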

Sequence of Muscarinic acetylcholine receptor M1 (Rattus norvegicus) (P08482 whole entry, looked up): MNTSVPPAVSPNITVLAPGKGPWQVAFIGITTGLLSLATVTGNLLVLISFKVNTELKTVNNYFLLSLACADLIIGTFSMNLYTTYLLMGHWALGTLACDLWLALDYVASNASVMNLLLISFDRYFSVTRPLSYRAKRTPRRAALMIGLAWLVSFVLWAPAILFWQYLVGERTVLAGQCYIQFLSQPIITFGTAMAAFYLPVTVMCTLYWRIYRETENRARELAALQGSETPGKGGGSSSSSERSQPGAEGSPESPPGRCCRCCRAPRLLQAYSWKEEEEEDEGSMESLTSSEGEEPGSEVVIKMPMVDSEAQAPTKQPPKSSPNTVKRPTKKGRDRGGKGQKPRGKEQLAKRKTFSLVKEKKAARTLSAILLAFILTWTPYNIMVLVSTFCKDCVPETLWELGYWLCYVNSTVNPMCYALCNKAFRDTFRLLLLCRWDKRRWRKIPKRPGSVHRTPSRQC
Sequence of Pyruvate kinase PKM (Homo sapiens) (P14618 whole entry, looked up): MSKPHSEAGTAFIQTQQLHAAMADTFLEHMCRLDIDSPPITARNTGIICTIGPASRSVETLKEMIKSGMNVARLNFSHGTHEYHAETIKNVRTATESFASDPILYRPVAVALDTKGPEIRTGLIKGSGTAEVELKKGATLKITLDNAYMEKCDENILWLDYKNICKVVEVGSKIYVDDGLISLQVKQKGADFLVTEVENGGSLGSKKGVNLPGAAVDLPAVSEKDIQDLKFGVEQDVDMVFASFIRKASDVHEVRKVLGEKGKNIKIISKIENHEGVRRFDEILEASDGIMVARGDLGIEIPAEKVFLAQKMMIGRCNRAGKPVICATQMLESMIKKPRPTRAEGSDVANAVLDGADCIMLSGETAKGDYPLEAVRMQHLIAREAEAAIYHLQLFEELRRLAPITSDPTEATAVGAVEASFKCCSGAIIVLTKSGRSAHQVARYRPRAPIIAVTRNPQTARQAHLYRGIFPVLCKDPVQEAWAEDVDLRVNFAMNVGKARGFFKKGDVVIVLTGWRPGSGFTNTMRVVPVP
Sequence of Pyruvate kinase (Leishmania mexicana) (Q27686 2-499 E452W): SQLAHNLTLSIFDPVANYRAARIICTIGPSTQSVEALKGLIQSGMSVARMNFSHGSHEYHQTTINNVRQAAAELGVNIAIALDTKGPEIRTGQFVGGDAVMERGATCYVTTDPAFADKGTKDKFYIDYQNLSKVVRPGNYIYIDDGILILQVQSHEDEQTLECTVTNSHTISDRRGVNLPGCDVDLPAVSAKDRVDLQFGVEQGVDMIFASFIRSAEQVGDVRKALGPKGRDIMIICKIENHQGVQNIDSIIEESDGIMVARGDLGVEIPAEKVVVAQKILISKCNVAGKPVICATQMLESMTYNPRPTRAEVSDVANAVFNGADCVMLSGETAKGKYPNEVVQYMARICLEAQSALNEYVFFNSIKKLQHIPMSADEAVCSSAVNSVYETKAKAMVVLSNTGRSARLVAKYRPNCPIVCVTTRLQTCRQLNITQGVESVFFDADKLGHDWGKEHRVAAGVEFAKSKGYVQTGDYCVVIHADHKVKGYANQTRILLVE

NC(=O)N/N=C/c1ccc([N+](=O)[O-])o1
outcome [1]: inactive
Potency [2]: inactive
Potency [3]: inactive
Potency [4]: inactive
Potency [5]: inactive
outcome [6]: inactive

C[C@]12C[C@H](O)[C@H]3[C@@H](CCC4=CC(=O)CC[C@@]43C)[C@@H]1CC[C@@H]2C(=O)CO
outcome [1]: inactive
Potency [7]: inactive
Potency [8]: inactive
outcome [9]: inactive
Potency [3]: inactive
Potency [4]: inactive
Potency [5]: inactive
outcome [10]: inactive
outcome [6]: inactive

CN(C)CCN(Cc1ccccc1)c1ccccn1
Potency [2]: inactive

O=C1O[C@H]([C@@H](O)CO)C(O)=C1O
outcome [1]: inactive
Potency [3]: inactive
Potency [4]: inactive
Potency [5]: inactive
outcome [6]: inactive

NS(=O)(=O)c1cc2c(cc1Cl)NC(CSCc1ccccc1)=NS2(=O)=O
Potency [2]: inactive

Cc1cc2nc3c(=O)[nH]c(=O)nc-3n(C[C@H](O)[C@H](O)[C@H](O)CO)c2cc1C
outcome [1]: inactive
Potency [3]: 39.8 µM (active)
Potency [4]: inactive
Potency [5]: inactive

CCN(CC)CCCC(C)Nc1c2ccc(Cl)cc2nc2ccc(OC)cc12 (stereo not given)
Potency [2]: 7.94 µM (active)

Oc1cccc(O)c1
outcome [1]: inactive
Potency [2]: inactive
Potency [3]: inactive
Potency [5]: inactive
outcome [6]: inactive

NCCNCCNCCN
outcome [1]: inactive
Potency [3]: inactive
Potency [4]: inactive
Potency [5]: inactive
outcome [6]: inactive

CN(C)CC[C@@H](c1ccc(Cl)cc1)c1ccccn1
Potency [2]: inactive

Cc1cc(CC(=O)O)n(C)c1C(=O)c1ccc(Cl)cc1
outcome [1]: inactive
Potency [2]: inactive
Potency [3]: inactive
Potency [4]: inactive
Potency [5]: inactive
outcome [6]: inactive

c1ccc(CN(CC2=NCCN2)c2ccccc2)cc1
Potency [2]: inactive

CSc1ccc2c(c1)N(CCC1CCCCN1C)c1ccccc1S2 (stereo not given)
Potency [2]: inactive

Nc1ccc(S(=O)(=O)NC(=O)c2ccccc2)cc1
Potency [2]: inactive

Cc1cccc(Nc2cc(Cl)nc(SCC(=O)O)n2)c1C
Potency [2]: inactive

[Cl][In]([Cl])[Cl]
outcome [1]: inactive
Potency [3]: inactive
Potency [4]: inactive
Potency [5]: inactive
outcome [6]: inactive

CCCCN(CCCC)CCCOC(=O)c1ccc(N)cc1
Potency [2]: inactive

CC12CCC(CC1)C(C)(C)O2
outcome [1]: inactive
Potency [2]: inactive
Potency [3]: inactive
Potency [4]: inactive
Potency [5]: inactive
outcome [6]: inactive

COc1ccccc1O
outcome [1]: inactive
Potency [3]: inactive
Potency [4]: inactive
Potency [5]: inactive
outcome [6]: inactive

OCC(O)CN1CCN(c2ccccc2)CC1 (stereo not given)
Potency [2]: inactive

CC1(C)[C@@H]2CC[C@@]1(C)C(=O)C2
outcome [1]: inactive
Potency [3]: inactive
Potency [4]: inactive
Potency [5]: inactive
outcome [6]: inactive

CSc1ccc2c(c1)C(N1CCN(C)CC1)Cc1ccccc1S2 (stereo not given)
Potency [2]: inactive

CCCCCCCCCCCCOS(=O)(=O)O
outcome [1]: inactive
Potency [3]: inactive
Potency [4]: inactive
Potency [5]: inactive
outcome [6]: inactive

Nc1ccc(S(=O)(=O)Nc2ccc(Cl)nn2)cc1
Potency [2]: inactive

NC(=O)NC(=O)Cc1ccccc1
Potency [2]: inactive

CCn1cc(C(=O)O)c(=O)c2cnc(N3CCNCC3)nc21
Potency [2]: inactive

O=C1c2c(O)cccc2Cc2cccc(O)c21
outcome [1]: inactive
Potency [2]: inactive
Potency [3]: inactive
Potency [4]: inactive
Potency [5]: inactive
outcome [6]: inactive

O=C(CCCN1CCN(c2ccccn2)CC1)c1ccc(F)cc1
Potency [2]: inactive

CC(COc1ccccc1)NC(C)C(O)c1ccc(O)cc1 (stereo not given)
Potency [2]: inactive

CC(CN1c2ccccc2Sc2ccccc21)N(C)C (stereo not given)
Potency [2]: inactive

NC(=O)c1ncn([C@@H]2O[C@H](CO)[C@@H](O)[C@H]2O)n1
outcome [1]: inactive
Potency [8]: inactive
Potency [3]: inactive
Potency [4]: inactive
Potency [5]: inactive
outcome [10]: inactive
outcome [6]: inactive

Cn1cc[nH]c1=S
Potency [2]: inactive

NCCNCCNCCNCCN
outcome [1]: inactive
Potency [3]: inactive
Potency [4]: inactive
Potency [5]: inactive
outcome [6]: inactive

NS(=O)(=O)c1cc2c(cc1C(F)(F)F)NC(Cc1ccccc1)NS2(=O)=O (stereo not given)
Potency [2]: inactive

NCC(=O)CCC(=O)O
Potency [2]: inactive

O=c1cc[nH]c(=S)[nH]1
Potency [2]: inactive

CCCCOC(=O)c1ccc(O)cc1
outcome [1]: inactive
Potency [3]: inactive
Potency [4]: inactive
Potency [5]: inactive
outcome [6]: inactive
